Coupling enz = inhibits coupling enzyme system, counter-screen for aldolase hits. 290,000 compounds, 0.67% hits. activity change, negative = inhibition, % at 58.2 µM, hits read low. coupling enzyme system counterscreen, AmpLite Red fluorescence; in the data active = activity change below about -30%
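Counterscreen of the coupled detection system alone, without aldolase: glyceraldehyde-3-phosphate coupling enzymes plus AmpLite Red readout. Compounds at 57.5 uM final, 10 min RT preincubation, 20 min RT reaction, fluorescence 525/598 nm.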
TrxR1 substrate = is turned over as a substrate by rat TrxR1 | Potency, µM (top dose mostly 114 µM), for inactives: top-dose activity change, negative = substrate turnover | purified TrxR1 substrate turnover, NADPH consumption readout | 390,000 compounds, 0.01% hits; also: potency is read from the fitted curve at half-maximal effect; nearly all actives have a fitted effect of over 50% in size
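Rat TrxR1, dispensed at 90 nM, was prereduced with 400 uM NADPH (final) for 5 min at ~22 deg C, then incubated with compound 15 min before 400 uM selenite. A first-read NADPH fluorescence drop versus no-compound background flagged substrates.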
rTrxR1 inhibitor = inhibitors of rat thioredoxin reductase 1 | O89049 | recombinant rTrxR1, NADPH fluorescence consumption, selenite substrate | Potency, µM (top dose mostly 114 µM), for inactives: at the top dose activity change, negative = inhibition, hits mostly inhibitors | 390,000 compounds, 1% hits; also: potency is read from the fitted curve at half-maximal effect; nearly all actives have a fitted effect of over 65% in size
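Rat TrxR1 (90 nM in the dispensed reagent) was pre-reduced with 400 uM NADPH for 5 min at room temperature, then incubated with compound for 15 min. After 400 uM selenite was added, NADPH fluorescence (Ex 340/Em 450 nm) was followed for 8 min.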
VP16 counter = counter-screen for ROR gamma inhibitors: Gal4-VP16 reporter; Potency, µM (highest dose often 53.6 µM), inactives show top-dose activity, negative = inhibition, most hits filed as inhibitors; 310,000 compounds, 3.5% hits; Drosophila S2 Gal4-VP16 UAS-luciferase, luminescence, 20 h; AID 2546;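 also: Gal4-VP16 expression switched on by copper sulfate through the metallothionein promoter; potency is read from the fitted curve at half-maximal effect; nearly all actives have a fitted effect of over 50% in size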
GALK inh = galactokinase (human) inhibition. P51570. Purified GALK, Kinase-Glo residual ATP luminescence. Potency, µM (highest dose often 57.5 µM), for the others: at the highest dose activity change, negative = inhibition, usual class: inhibitors. 270,000 compounds, 0.007% hits; also: potency is read from the fitted curve at half-maximal effect
Target sequence (P51570 whole entry, looked up): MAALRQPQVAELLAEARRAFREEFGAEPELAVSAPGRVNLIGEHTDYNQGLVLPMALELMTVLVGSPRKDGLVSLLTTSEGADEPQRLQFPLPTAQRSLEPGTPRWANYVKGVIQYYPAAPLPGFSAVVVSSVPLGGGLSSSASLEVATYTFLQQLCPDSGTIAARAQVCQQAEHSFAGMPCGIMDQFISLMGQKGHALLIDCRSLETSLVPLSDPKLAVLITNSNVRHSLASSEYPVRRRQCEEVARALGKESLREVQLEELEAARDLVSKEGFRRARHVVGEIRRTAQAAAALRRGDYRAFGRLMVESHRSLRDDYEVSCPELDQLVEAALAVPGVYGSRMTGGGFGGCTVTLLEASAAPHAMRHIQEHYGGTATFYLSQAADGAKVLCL
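The enzyme phosphorylates galactose (100 uM) using ATP (35 uM); inhibition is detected as higher residual ATP, quantified by bioluminescence after 1 h reaction at room temperature, pH 8.0.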
RORg inh = blocks mouse ROR gamma transcriptional activity. P51450. Drosophila S2 Gal4-RORgamma UAS-luciferase reporter, 20 h. Potency, µM (series often up to 53.6 µM), for the others: at the top dose activity change, negative = inhibition, most hits filed as inhibitors. 310,000 compounds, 5.4% hits. AID 2551; also: potency is read from the fitted curve at half-maximal effect; nearly all actives have a fitted effect of over 60% in size
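Luminescence from a UAS-regulated Photinus luciferase reporter in stably transfected Drosophila Schneider cells is measured; decreased signal marks ROR gamma inhibition. Fusion expression is induced by 700 uM copper sulfate for 20 hr.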
Active calls of the source: *; u = inconclusive; x = no result shown; ! = not confirmed by another sample; [ ] = dose if it differs, or a comment. The list is not random: actives were taken first. Their share in the collection is about 5.9%. Unless noted, calls follow the shape of the dose curve; as a rule, active = well fitted curve in the direction sought with a large enough effect; inconclusive = small, poorly fitted or top-dose-only effect, or another doubt; inactive = no such curve, though single readings can be large; an effect the other way counts as inactive or inconclusive. % is scaled to controls: 0 for no effect and ±100 for the full control effect.

SMILES | Coupling enz | TrxR1 substrate | rTrxR1 inhibitor | VP16 counter | GALK inh | RORg inh
CC(c1ccccn1)N(Cc1ccco1)C(=S)Nc1cccc(F)c1 (stereo not given) | 1 | 5% | 10% | u | 0% | 13µM*
COc1cc(N=c2ssnc2Cl)cc(OC)c1OC | 2 | 4%[57.1 µM] | 0%[57.1 µM] | 16µM* | 0% | u
CN(C)c1ccc(/C=N/NC(=O)C(O)(c2ccccc2)c2ccccc2)o1 | -9 | 0% | 8.9µM* | 11µM* | 1% | 8.9µM*
Cc1c(O)ccc(C(=O)CN2CCN(Cc3ccc4c(c3)OCO4)CC2)c1O | 4 | -3% | u | -7% | -3% | -6%
Cc1ccccc1CSCC(=O)N/N=C/c1cccs1 | -12 | -10% | -14% | -25% | x | 18µM*
COc1ccc(NC(=S)N(CCN2CCCCC2)Cc2ccco2)cc1 | 0 | -5%[57.1 µM] | 8%[57.1 µM] | -12% | -1% | u
CC(=O)N1c2ccc(S(=O)(=O)NCCC(=O)N3CCCC(C)C3)cc2CC1C (stereo not given) | 2 | -2% | -7% | -4% | 9% | 1%
O=C1Nc2ncccc2OC1CCCl (stereo not given) | 5 | -2% | 0% | 10% | -2% | -20%
CCOc1ccc(C(C)NC(=S)NC2CCCCC2)cc1OCC (stereo not given) | 2 | 8%[57.1 µM] | 9%[57.1 µM] | 14µM* | 0% | 7.1µM*
Cn1cc(Br)c(C(=O)NC(=S)N2CCN(c3ccccn3)CC2)n1 | 2 | 13%[57.1 µM] | 29%[57.1 µM] | 13µM* | x | 4µM*
COc1cc(/C=C2\SC(N3CCCCC3)=NC2=O)cc(OC)c1OC | 0 | -5%[57.1 µM] | -5%[57.1 µM] | 9% | x | 1%
CCCC(=O)Nc1ccccc1NC(=O)c1ccc(OCC)cc1 | 0 | 6% | 41% | -2% | -3% | 15%
CCCOc1ccc(/C=N/NC(=S)Nc2ccccc2[N+](=O)[O-])c(O)c1 | 5 | -4% | -4% | -12% | 3% | 0%
CCN(CC)CCNC(=O)c1ccc2c(=O)n(C3CCCC3)c(=S)[nH]c2c1 | 2 | 19%[57.1 µM] | 17%[57.1 µM] | 1% | 0% | -37%
COc1ccc(C(=O)Nc2nc3ccccc3[nH]2)cc1S(=O)(=O)N1CCOCC1 | 0 | -21% | -17% | -8% | 12% | u
COc1ccc(-c2nc(CS(=O)(=O)CC(=O)NCCc3ccccc3)c(C)o2)cc1 | x | 1% | -16% | 2% | 1% | 6%
Nc1nc(SCC(=O)Nc2ncc(Cl)cc2Cl)n[nH]1 | x | -8% | -16% | x | x | x
CCOc1cccc2sc(N3CCN(C(=O)c4ccco4)CC3)nc12 | x | -10%[57.1 µM] | -3%[57.1 µM] | x | x | x
CN(C)S(=O)(=O)c1cccc(C(=O)Nc2ccccc2[N+](=O)[O-])c1 | -12 | -3% | 5% | 0% | 3% | 26%
CCN(CC)CCOc1ccc(C(O)(Cc2ccc(Cl)cc2)c2ccc(C)cc2)cc1 (stereo not given) | 0 | x | x | u | x | u
Cc1ccc(O)c(-c2cc(-c3ccccc3C)[nH]n2)c1 | -1 | -10% | -9% | 11µM* | -3% | 11µM*
COc1ccc(-c2n[nH]c(=S)n2-c2cc(OC)ccc2OC)cc1 | 1 | 0% | -26% | -13% | 1% | 10µM*
Cc1ccsc1-c1n[nH]c(=S)n1CC(C)C | -8 | -11% | -33% | 6.3µM* | 1% | 2.8µM*
O=C(/C=C/c1ccccc1)NC(=S)Nc1cccnc1 | -3 | 3% | -9% | -6% | 1% | 7.1µM*
CC(C)(C)OC(=O)NCCCC[C@H](NC(=O)c1[nH]cnc1C(=O)N[C@@H](Cc1ccccc1)C(=O)OC(C)(C)C)C(=O)OC(C)(C)C | -12 | -22% | -19% | u | -1% | 7.9µM*
SMILES | Coupling enz | TrxR1 substrate | rTrxR1 inhibitor | VP16 counter | GALK inh | RORg inh
C=CCn1c(SCC#N)nc2cc(Cl)ccc2c1=O | x | 0% | 5% | x | x | x
O=C(NCCN1CCOCC1)/C(=C\c1ccccc1F)NC(=O)c1ccccc1 | x | 2%[57.1 µM] | 18%[57.1 µM] | -15% | 6% | -12%
O=C(C[n+]1cccc(Br)c1)c1cc(Cl)ccc1Cl | x | 2% | 11µM* | x | x | x
COC(=O)Cc1ccc(NC(=S)Nc2ccccn2)cc1 | 2 | -9% | u | u | 3% | 5µM*
CC(C)=C1C2CCC1C1C(=O)N(c3nc(-c4ccc(F)cc4)c(C)s3)C(=O)C21 (stereo not given) | -5 | 5% | 22% | 20µM* | -1% | 4%
CN(CC(=O)Nc1cccnc1)S(=O)(=O)c1ccccc1 | 0 | 5% | 18% | 2% | 1% | 1%
CCCS(=O)(=O)NCCc1cc2c(C)ccc(C)c2[nH]c1=O | 0 | 12% | 31% | -1% | -1% | 23%
COc1ccc(NS(=O)(=O)c2cc(NC(=O)[C@H](C)NC(N)=O)ccc2N2CCCC2)cc1 | x | -7% | -13% | x | x | x
Cc1cc(NC(=O)COc2cccc(C)c2C)no1 | -3 | 6% | 10% | u | -2% | 34%
CCC1(c2ccc(F)cc2)NC(=O)N(CC(=O)Nc2cccnc2Cl)C1=O (stereo not given) | x | 5%[57.1 µM] | 13%[57.1 µM] | x | x | x
CCC(=O)Nc1ccc(SC#N)cc1C | 3 | 12% | 65% | u | 0% | 13µM*
CCOC(=O)c1ccc(NC=C2C(=O)OC3(CCCCC3)OC2=O)cc1 | 3 | -2% | 2% | 1% | -1% | 11%
CC1CCCCC1NC(=S)Nc1ccc(SC(F)F)cc1 (stereo not given) | 2 | -10% | -4%[57.1 µM] | 11µM* | -6% | 6.3µM*
Clc1ccc(N=c2ssnc2Cl)cc1 | 11 | -3% | -17% | 11µM* | -1% | u
CCOc1ccc(CSCCNC(=S)Nc2ccccc2)cc1 | 1 | -9% | -20% | 4.5µM* | -1% | 6.3µM*
CS(=O)(=O)N1CCN(c2ccccc2NC(=S)NC(=O)c2cccs2)CC1 | 2 | 1%[57.1 µM] | 18%[57.1 µM] | -19% | 1% | 11µM*
O=C1C=CC2=C3c4cc(O)c(O)cc4CC3(O)COC2=C1O (stereo not given) | -38*! | 3% | 16µM* | -13% | x | 3%

Assay outcomes from PubChem BioAssay.
